# In all, about 2,900 compounds were measured (“NF-kB SEAP reporter activity, fold change vs agonist alone”: median about 0.99, highest 2% from about 2.6 on). This excerpt belongs to a sample that is enriched for the highest values.
# What was measured:
# [1] = system: RAW-Dual; assay: NF-kB SEAP reporter activity, fold change vs agonist alone; cytotoxicity flag (confluency mask): not cytotoxic; higher = enhanced NF-kB activity
# How it was run: (§1)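 After 50 nL of library stock was delivered by pin tool to RAW-Dual macrophages (50,000 cells/well, DMEM, 384-well plates), a PRR agonist was added 1 h later and the plates were kept at 37 °C, 5% CO2. Twenty hours later, IRF was read from supernatant by QuantiLuc luminescence and NF-κB by QuantiBlue absorbance at 620 nm. Reporter activity is stated as fold change over agonist-alone wells. Wells with IncuCyte confluency under 70% of agonist controls in both mask sets were counted as cytotoxic.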
# [2] = system: RAW-Dual; assay: NF-kB SEAP reporter activity, fold change vs agonist alone; higher = enhanced NF-kB activity; conditions: library stock concentration (final ~1000-fold dilution): 10 mM
# How it was run: as §1
# [3] = system: RAW-Dual; assay: NF-kB SEAP reporter activity, fold change vs agonist alone; cytotoxicity flag (confluency mask): cytotoxic (confluency <70% of control); higher = enhanced NF-kB activity
# How it was run: as §1
# [4] = agonist: ODN 1826 (TLR9) 0.5 ug/mL
# [5] = agonist: Pam2CSK4 (TLR2/6) 0.1 ug/mL
# [6] = agonist: Pam3CSK4 (TLR2/1) 0.1 ug/mL
# [7] = cytotoxicity flag (confluency mask): not cytotoxic, agonist: Imiquimod (TLR7) […]
# [8] = cytotoxicity flag (confluency mask): not cytotoxic, agonist: MPLA (TLR4) […]
smiles,measurement,setting,value
Cc1ccc(-n2nc(C(C)(C)C)cc2NC(=O)Nc2ccc(OCCN3CCOCC3)c3ccccc23)cc1 (library stock concentration (final ~1000-fold dilution): 10 mM),NF-kB SEAP reporter activity,[1]; agonist: LPS (TLR4) 0.1 ug/mL,0.477
same,NF-kB SEAP reporter activity,[1]; [4],0.449
same,NF-kB SEAP reporter activity,[1]; [5],0.129
same,NF-kB SEAP reporter activity,[1]; [6],0.226
O=C(NCCN1CCOCC1)c1ccc(Cl)cc1 (library stock concentration (final ~1000-fold dilution): 10 mM),NF-kB SEAP reporter activity,[1]; agonist: LPS (TLR4) 0.1 ug/mL,1.32
same,NF-kB SEAP reporter activity,[1]; [4],1.86
same,NF-kB SEAP reporter activity,[1]; [5],1.18
same,NF-kB SEAP reporter activity,[1]; [6],1.17
O=C(Cc1ccc(-c2ccc(OCCN3CCOCC3)cc2)cn1)NCc1ccccc1 (library stock concentration (final ~1000-fold dilution): 10 mM),NF-kB SEAP reporter activity,[1]; agonist: LPS (TLR4) 0.1 ug/mL,4.55
same,NF-kB SEAP reporter activity,[1]; [4],3.36
same,NF-kB SEAP reporter activity,[1]; [5],2
same,NF-kB SEAP reporter activity,[1]; [6],2.39
O=C(NCCN1CCOCC1)c1ccc(Cl)cc1,NF-kB SEAP reporter activity,[2]; [7],1.74
same,NF-kB SEAP reporter activity,[2]; [8],1.82
Cc1ccc(-n2nc(C(C)(C)C)cc2NC(=O)Nc2ccc(OCCN3CCOCC3)c3ccccc23)cc1,NF-kB SEAP reporter activity,[2]; [7],0.455
same,NF-kB SEAP reporter activity,[2]; [8],0.804
O=C(Cc1ccc(-c2ccc(OCCN3CCOCC3)cc2)cn1)NCc1ccccc1,NF-kB SEAP reporter activity,[2]; [7],2.63
same,NF-kB SEAP reporter activity,[2]; [8],2.26
C=CC(=O)N1CC(Nc2ncnc3[nH]ccc23)CCC1C (stereo unspecified),NF-kB SEAP reporter activity,[2]; [7],0.572
same,NF-kB SEAP reporter activity,[2]; [8],0.785
C=CC(=O)N1CC(Nc2ncnc3[nH]ccc23)CCC1C (stereo unspecified) (library stock concentration (final ~1000-fold dilution): 10 mM),NF-kB SEAP reporter activity,[1]; agonist: LPS (TLR4) 0.1 ug/mL,0.655
same,NF-kB SEAP reporter activity,[1]; [4],0.682
same,NF-kB SEAP reporter activity,[1]; [5],0.56
same,NF-kB SEAP reporter activity,[1]; [6],0.738
CNCCC(Oc1cccc2ccccc12)c1cccs1 (stereo unspecified) (library stock concentration (final ~1000-fold dilution): 10 mM),NF-kB SEAP reporter activity,[3]; agonist: LPS (TLR4) 0.1 ug/mL,1.1
same,NF-kB SEAP reporter activity,[3]; [4],0.191
same,NF-kB SEAP reporter activity,[3]; [5],0.797
same,NF-kB SEAP reporter activity,[3]; [6],0.525
CNCCC(Oc1cccc2ccccc12)c1cccs1 (stereo unspecified),NF-kB SEAP reporter activity,"[2]; cytotoxicity flag (confluency mask): cytotoxic (confluency <70% of control), agonist: MPLA (TLR4) […]",1.98
OCC1OC(c2ccc(Cl)c(Cc3ccc(OC4CCOC4)cc3)c2)C(O)C(O)C1O (stereo unspecified) (library stock concentration (final ~1000-fold dilution): 10 mM),NF-kB SEAP reporter activity,[1]; agonist: LPS (TLR4) 0.1 ug/mL,1.12
same,NF-kB SEAP reporter activity,[1]; [4],1.07
same,NF-kB SEAP reporter activity,[1]; [5],0.963
same,NF-kB SEAP reporter activity,[1]; [6],0.983
OCC1OC(c2ccc(Cl)c(Cc3ccc(OC4CCOC4)cc3)c2)C(O)C(O)C1O (stereo unspecified),NF-kB SEAP reporter activity,[2]; [7],0.973
same,NF-kB SEAP reporter activity,[2]; [8],1.06
COc1ccc(S(=O)(=O)NCc2ccc(C(=O)NCCc3ccc(Cl)cn3)cc2)cc1 (library stock concentration (final ~1000-fold dilution): 10 mM),NF-kB SEAP reporter activity,[1]; agonist: LPS (TLR4) 0.1 ug/mL,1.36
same,NF-kB SEAP reporter activity,[1]; [4],1.15
same,NF-kB SEAP reporter activity,[1]; [5],0.849
same,NF-kB SEAP reporter activity,[1]; [6],1.49
O=C(Nc1ncc([N+](=O)[O-])s1)c1ccccc1O (library stock concentration (final ~1000-fold dilution): 10 mM),NF-kB SEAP reporter activity,[1]; agonist: LPS (TLR4) 0.1 ug/mL,0.954
same,NF-kB SEAP reporter activity,[1]; [4],1.21
same,NF-kB SEAP reporter activity,[1]; [5],0.573
same,NF-kB SEAP reporter activity,[1]; [6],0.684
COc1ccc(S(=O)(=O)NCc2ccc(C(=O)NCCc3ccc(Cl)cn3)cc2)cc1,NF-kB SEAP reporter activity,[2]; [7],0.318
same,NF-kB SEAP reporter activity,[2]; [8],1.19
COc1ccc(CNC(=O)Nc2ncc([N+](=O)[O-])s2)cc1 (library stock concentration (final ~1000-fold dilution): 10 mM),NF-kB SEAP reporter activity,[1]; agonist: LPS (TLR4) 0.1 ug/mL,2.74
same,NF-kB SEAP reporter activity,[1]; [4],1.64
same,NF-kB SEAP reporter activity,[1]; [5],0.864
same,NF-kB SEAP reporter activity,[1]; [6],1.32
COc1ccc(CNC(=O)Nc2ncc([N+](=O)[O-])s2)cc1,NF-kB SEAP reporter activity,[2]; [7],1.2
same,NF-kB SEAP reporter activity,[2]; [8],1.68
O=C(Nc1ncc([N+](=O)[O-])s1)c1ccccc1O,NF-kB SEAP reporter activity,[2]; [8],0.945
COCCOc1cnc2ccn(C(C)c3nnc4c(F)cc(-c5cnn(C)c5)cn34)c(=O)c2c1 (stereo unspecified) (library stock concentration (final ~1000-fold dilution): 10 mM),NF-kB SEAP reporter activity,[1]; agonist: LPS (TLR4) 0.1 ug/mL,1.54
same,NF-kB SEAP reporter activity,[1]; [4],1.11
same,NF-kB SEAP reporter activity,[1]; [5],1.11
same,NF-kB SEAP reporter activity,[1]; [6],1.13
COCCOc1cnc2ccn(C(C)c3nnc4c(F)cc(-c5cnn(C)c5)cn34)c(=O)c2c1 (stereo unspecified),NF-kB SEAP reporter activity,[2]; [7],1.01
same,NF-kB SEAP reporter activity,[2]; [8],1.01
CCCCCCCCCCCCCCCC(=O)OCC(O)C1OC(O)=C(O)C1=O (stereo unspecified),NF-kB SEAP reporter activity,[2]; [7],0.898
same,NF-kB SEAP reporter activity,[2]; [8],1.01
CCCCCCCCCCCCCCCC(=O)OCC(O)C1OC(O)=C(O)C1=O (stereo unspecified) (library stock concentration (final ~1000-fold dilution): 10 mM),NF-kB SEAP reporter activity,[1]; agonist: LPS (TLR4) 0.1 ug/mL,1.15
same,NF-kB SEAP reporter activity,[1]; [4],0.825
same,NF-kB SEAP reporter activity,[1]; [5],0.949
same,NF-kB SEAP reporter activity,[1]; [6],0.67
Cc1c[nH]c(-c2cnc(NCCNc3ccc(C#N)cn3)nc2-c2ccc(Cl)cc2Cl)n1,NF-kB SEAP reporter activity,[2]; [7],2.12
same,NF-kB SEAP reporter activity,[2]; [8],2.19
Cc1c[nH]c(-c2cnc(NCCNc3ccc(C#N)cn3)nc2-c2ccc(Cl)cc2Cl)n1.Cl (library stock concentration (final ~1000-fold dilution): 10 mM),NF-kB SEAP reporter activity,[1]; agonist: LPS (TLR4) 0.1 ug/mL,2.97
same,NF-kB SEAP reporter activity,[1]; [4],2.78
same,NF-kB SEAP reporter activity,[1]; [5],1.84
same,NF-kB SEAP reporter activity,[1]; [6],3.48
Cc1c[nH]c(-c2cnc(NCCNc3ccc(C#N)cn3)nc2-c2ccc(Cl)cc2Cl)n1.Cl,NF-kB SEAP reporter activity,[2]; [7],2.27
same,NF-kB SEAP reporter activity,[2]; [8],2.2
Cc1c[nH]c(-c2cnc(NCCNc3ccc(C#N)cn3)nc2-c2ccc(Cl)cc2Cl)n1 (library stock concentration (final ~1000-fold dilution): 10 mM),NF-kB SEAP reporter activity,[1]; agonist: LPS (TLR4) 0.1 ug/mL,3.08
same,NF-kB SEAP reporter activity,[1]; [4],2.65
same,NF-kB SEAP reporter activity,[1]; [5],2.12
same,NF-kB SEAP reporter activity,[1]; [6],2.9
